Rows were chosen to be rich in hits. Some 21% of all compounds tested hit in one or more screens of this group.
DT40 TDP1 CPT: growth inhibition of DT40 Tdp1-/-;hTDP1 cells with camptothecin (screen for TDP1 inhibitors); Potency, µM (titrated, usually from 46.2 µM), for the others: top-dose activity change, negative = growth inhibition, most hits filed as inhibitors; AID 686979; chicken DT40 Tdp1-/-;hTDP1 cells + 20 nM CPT, ATP luminescence, 48 h; actives 12% (n = 420,000); further: potency means the concentration at half of the fitted maximal effect; nearly all actives have a fitted effect of over 55% in size
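Chicken DT40 Tdp1-/- cells stably complemented with human TDP1 were seeded at 400 cells/well in medium containing 20 nM camptothecin, exposed to pin-transferred compounds, and grown at 37 °C for at least 48 hr. Viability was read as ATP luminescence.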
RORgamma inh: ROR gamma (mouse) transcription inhibition; actives 5.4% (n = 310,000); P51450; Drosophila S2 Gal4-RORgamma UAS-luciferase reporter, 20 h; Potency, µM (doses to about 53.6 µM), for inactives: at the highest dose activity change, negative = inhibition, hits mostly inhibitors; further: potency means the concentration at half of the fitted maximal effect; nearly all actives have a fitted effect of over 60% in size
Target sequence (P51450 whole entry, looked up, the tested form may be a part): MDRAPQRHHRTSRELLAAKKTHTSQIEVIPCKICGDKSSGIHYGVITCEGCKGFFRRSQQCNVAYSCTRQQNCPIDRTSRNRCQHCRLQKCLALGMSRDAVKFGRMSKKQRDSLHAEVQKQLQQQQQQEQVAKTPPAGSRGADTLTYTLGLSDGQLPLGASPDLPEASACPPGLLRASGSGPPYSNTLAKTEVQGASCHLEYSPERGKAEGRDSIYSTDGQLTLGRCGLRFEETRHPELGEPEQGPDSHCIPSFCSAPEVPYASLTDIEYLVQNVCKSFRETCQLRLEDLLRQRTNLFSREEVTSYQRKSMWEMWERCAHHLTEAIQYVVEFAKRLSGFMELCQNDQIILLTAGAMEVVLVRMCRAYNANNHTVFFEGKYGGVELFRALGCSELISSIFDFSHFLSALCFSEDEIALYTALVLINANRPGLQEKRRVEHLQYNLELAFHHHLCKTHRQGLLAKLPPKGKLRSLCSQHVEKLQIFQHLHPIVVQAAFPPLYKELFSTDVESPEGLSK
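Using a luciferase readout, inhibitors were identified by reduced reporter activity in Drosophila cells coexpressing a copper-inducible Gal4–ROR gamma fusion and UAS-driven Photinus luciferase, incubated 20 hr after 700 uM copper sulfate.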
VP16 counter: counter-screen for ROR gamma inhibitors: Gal4-VP16 reporter. Potency, µM (top dose mostly 53.6 µM), for the others: at the top dose activity, negative = inhibition, usual class: inhibitors. Drosophila S2 Gal4-VP16 UAS-luciferase, luminescence, 20 h. AID 2546. actives 3.5% (n = 310,000);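 further: Gal4-VP16 expression switched on by copper sulfate through the metallothionein promoter; potency means the concentration at half of the fitted maximal effect; nearly all actives have a fitted effect of over 50% in size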
ELG1 DNA repair: inhibitors of ELG1-dependent DNA repair in HEK293T cells | Potency, µM (series often up to 46.1 µM), for inactives: top-dose activity change, negative = inhibition, usual class: inhibitors | AID 504467 | HEK293T ELG1-luciferase reporter, luminescence, 16 h; DNA damage induced by 5-fluorouridine | actives 2.3% (n = 330,000); further: potency means the concentration at half of the fitted maximal effect; nearly all actives have a fitted effect of over 55% in size
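Luminescence from the luciferase reporter, measured 30 min after ONE-Glo reagent at room temperature, was the read-out. Beforehand, 2,000 cells per well were exposed for 16 hr at 37 °C to 5-fluorouridine together with compound or vehicle.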
DT40 TDP1 no CPT: qHTS for Inhibitors of human tyrosyl-DNA phosphodiesterase 1 (TDP1): qHTS in cells in absence of CPT | Potency, µM (doses to about 46.2 µM), for inactives: top-dose activity change, negative = growth inhibition, usual class: inhibitors | DT40 Tdp1-/- hTDP1 cells, no CPT, ATP luminescence, 48 h | actives 15% (n = 420,000); further: potency means the concentration at half of the fitted maximal effect; nearly all actives have a fitted effect of over 55% in size
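A cellular qHTS used chicken DT40 cells lacking endogenous Tdp1 but carrying stably transfected human TDP1. Compounds were applied without camptothecin, and cell growth kinetics were judged by ATP-dependent luminescence after ≥48 hr.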
IL-1B inflam inh: inhibitors of inflammasome signaling (IL-1 beta secretion); THP-1 LPS/ATP IL-1B secretion, AlphaLISA, 16 h; hits give low values; activity change, % at 57.5 µM; actives 4.7% (n = 360,000); AID 743279; in the data active means activity change below about -50%; inconclusive means mostly about -30% to -49%
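THP-1 cells pretreated 1 hr with compounds (up to 57.5 uM final), then stimulated with LPS (250 ng/mL final) plus ATP (1.25 mM final); secreted IL-1B measured by AlphaLISA after 16 hr, decreased signal indicating inhibition.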
The depositor's hits bear a star; [ ] = another dose, or the depositor's remark. Unless noted, the call rests on the fitted dose curve; in most records, active means well fitted curve in the direction sought with a large enough effect; inconclusive means small, poorly fitted or top-dose-only effect, or another doubt; inactive means no such curve, though single readings can be large; an effect the other way counts as inactive or inconclusive. On the % scale 0 is the no-effect control and ±100 the full control effect.

What do the screens show for `COc1ccc(C(=O)N2CCC2(C)C(=O)NC(C)C)c(OC)c1` (configuration not stated)?
DT40 TDP1 CPT: -5%; DT40 TDP1 no CPT: 7%; IL-1B inflam inh: 19

How did Clc1ccc(-n2nnnc2SCc2c(-c3ccccc3)nc3sccn23)cc1 do in these assays?
DT40 TDP1 CPT: inconclusive; RORgamma inh: inconclusive; VP16 counter: 6.3µM*; ELG1 DNA repair: inconclusive; DT40 TDP1 no CPT: 13µM*; IL-1B inflam inh: -21

Results for CCCc1cnc2c(c1SCc1cccc(C)c1)c(=O)n(C)c(=O)n2C ?
DT40 TDP1 CPT: 16µM*; DT40 TDP1 no CPT: inconclusive

What do the screens show for `O=C1N/C(=N\N=C\c2cccs2)SC1Cc1ccc(Cl)c(Cl)c1` (configuration not stated)?
DT40 TDP1 CPT: -22%; RORgamma inh: 0.45µM*; VP16 counter: 0.71µM*; ELG1 DNA repair: -12%; DT40 TDP1 no CPT: inconclusive; IL-1B inflam inh: 4

Results for CC12CC3OS(=O)OC3CC3C4C(C(OCc5ccccc5)C31)C42 (configuration not stated) ?
RORgamma inh: -5%[10 µM]; VP16 counter: 5%[10 µM]

How did O=C(Nc1cccnc1)c1cc(-c2ccccc2)on1 do in these assays?
DT40 TDP1 CPT: -21%; RORgamma inh: 3%; VP16 counter: 2%; ELG1 DNA repair: -1%; DT40 TDP1 no CPT: -25%; IL-1B inflam inh: 21

Results for O=C1NC[C@H](CCCCN2C[C@H](Cc3ccc(O)cc3)N(CCc3ccc(O)cc3)C(=O)C2=O)N(Cc2ccccc2)C1=O ?
DT40 TDP1 CPT: -5%; DT40 TDP1 no CPT: -17%; IL-1B inflam inh: -18

What do the screens show for `COc1cc(C23CCCN(CCC(C(C)(C)C)C2)C32OCCO2)cc(OC)c1OC` (configuration not stated)?
DT40 TDP1 CPT: inconclusive; DT40 TDP1 no CPT: 23µM*; IL-1B inflam inh: -2

What do the screens show for `Cc1cccc(N2CCN(C(=O)CNC(=O)Cc3ccccc3)CC2)c1C`?
DT40 TDP1 CPT: inconclusive; ELG1 DNA repair: inconclusive; DT40 TDP1 no CPT: inconclusive; IL-1B inflam inh: -5

Results for O=C(Nc1cccc(-c2cccc(F)c2)c1)C1CCN(C2CCC2)CC1 ?
DT40 TDP1 CPT: inconclusive; RORgamma inh: 1%; VP16 counter: 0%; ELG1 DNA repair: 8%; DT40 TDP1 no CPT: 5.2µM*; IL-1B inflam inh: -14

Results for Cc1c(C(=O)OCC(=O)NC(=O)NC2CCCCC2)cccc1[N+](=O)[O-] ?
DT40 TDP1 CPT: inconclusive; ELG1 DNA repair: -6%; DT40 TDP1 no CPT: inconclusive; IL-1B inflam inh: -67*

Results for CCN(Cc1ccncc1)C(=S)Nc1ccc(Cl)cc1 ?
DT40 TDP1 CPT: inconclusive; RORgamma inh: 45%; VP16 counter: -11%; ELG1 DNA repair: inconclusive; DT40 TDP1 no CPT: -19%; IL-1B inflam inh: 30

How did CC(=O)NC(=S)Nc1sc2c(c1C#N)CCCCC2 do in these assays?
DT40 TDP1 CPT: inconclusive; RORgamma inh: 11µM*; VP16 counter: 8.9µM*; ELG1 DNA repair: inconclusive; DT40 TDP1 no CPT: inconclusive; IL-1B inflam inh: -74*

Results for Cc1onc(-c2ccccc2)c1C(=O)N/N=C/C(Br)=C/c1ccccc1 ?
DT40 TDP1 CPT: 6.5µM*; RORgamma inh: 7%; VP16 counter: inconclusive; ELG1 DNA repair: -23%; DT40 TDP1 no CPT: 9.2µM*; IL-1B inflam inh: inconclusive

What do the screens show for `COc1ccc(C(C)(O)c2nc(-c3cccc(C#N)c3)cs2)cc1` (configuration not stated)?
DT40 TDP1 CPT: 13µM*; DT40 TDP1 no CPT: 21µM*; IL-1B inflam inh: 9

What do the screens show for `COc1ccc(/C=N/N=C2\SC(CC(=O)O)C(=O)N2c2ccccc2)c(OC)c1` (configuration not stated)?
DT40 TDP1 CPT: 2%; RORgamma inh: 6%; VP16 counter: 0%; ELG1 DNA repair: 2%; DT40 TDP1 no CPT: -3%; IL-1B inflam inh: 13

What do the screens show for `C#CC[N+](C)(C)CCCCCCCCC`?
DT40 TDP1 CPT: 2.3µM*; RORgamma inh: 27%; VP16 counter: -2%; ELG1 DNA repair: -21%; DT40 TDP1 no CPT: 2.3µM*; IL-1B inflam inh: -68*

How did COc1ccc([C@H]2C[C@H](n3cc(C4CC4)nn3)[C@@H](O)CN2CC2CCCCC2)cc1 do in these assays?
DT40 TDP1 CPT: inconclusive; DT40 TDP1 no CPT: 16µM*; IL-1B inflam inh: -5

Results for CCC(=O)Nc1cccc(NC(=S)NC(=O)c2cc3ccccc3o2)c1 ?
DT40 TDP1 CPT: inconclusive; RORgamma inh: -33%; VP16 counter: 11%; ELG1 DNA repair: inconclusive; DT40 TDP1 no CPT: inconclusive; IL-1B inflam inh: 48

Results for Cc1cc(CNC(=O)COC(=O)C2CC3CCCC(C2)C3=O)cc(C)c1O (configuration not stated) ?
DT40 TDP1 CPT: -5%; ELG1 DNA repair: 0%; DT40 TDP1 no CPT: 19%; IL-1B inflam inh: 1

How did CC(CCc1ccc2c(c1)OCO2)NN (configuration not stated) do in these assays?
DT40 TDP1 CPT: 14%; DT40 TDP1 no CPT: 2%

How did CC1CCN(CCCCOc2ccccc2[N+](=O)[O-])CC1 do in these assays?
DT40 TDP1 CPT: -37%; RORgamma inh: -4%; VP16 counter: -14%; ELG1 DNA repair: 1%; DT40 TDP1 no CPT: -13%; IL-1B inflam inh: -62*

What do the screens show for `N#CCSc1nc2cc(C(=O)N3CCC(C(N)=O)CC3)ccc2c2nc3ccccc3n12`?
DT40 TDP1 CPT: inconclusive; RORgamma inh: -20%; VP16 counter: -5%; ELG1 DNA repair: 21µM*; DT40 TDP1 no CPT: inconclusive; IL-1B inflam inh: -3

What do the screens show for `Cc1noc(C)c1-c1ccc(C(=O)NCC2CC2)c2occc12`?
DT40 TDP1 CPT: inconclusive; DT40 TDP1 no CPT: inconclusive; IL-1B inflam inh: 16

How did COc1ccc(C=C2SC(=S)N(CCCN3CCOCC3)C2=O)c(OC)c1 do in these assays?
DT40 TDP1 CPT: inconclusive; DT40 TDP1 no CPT: 16µM*; IL-1B inflam inh: -11

What do the screens show for `CC(C)C[C@@H](CN1CCC[C@@H]1CN1C(=O)C(=O)NC[C@@H]1Cc1ccc(O)cc1)N1C[C@H](Cc2ccc(O)cc2)N(CC2CCCCCC2)C(=O)C1=O`?
DT40 TDP1 CPT: 3%; DT40 TDP1 no CPT: -22%; IL-1B inflam inh: -13

High-throughput results as filed in PubChem BioAssay.
